For experiment [1], the target named is N-terminal Xaa-Pro-Lys N-methyltransferase 1 (Homo sapiens) (UniProt Q9BV86). Description: qHTS Assay for Inhibitors of N-terminal methyltransferase 1 (NTMT1): LOPAC validation of the NTMT1 SAHH-coupled ThioGlo3 Assay (AID 1347143). Also: nearly all actives have a fitted effect of over 70% in size. Also: potency is read from the fitted curve at half-maximal effect. The method, boiled down: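 Fluorescence read-out (excitation 340nm, emission 450nm) of SAH-derived thiol, measured via SAHH coupling and ThioGlo3, taken immediately and after a 30 min room-temperature reaction, then normalized to the background read. Enzyme: NTMT1 at 125nM; cofactor SAM 100uM in the added reagent.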

Experiment [2] has as its system Zika virus NS2B-NS3 protease (linked construct). Description: Confirmatory screen NINDS AMC qHTS for Zika virus inhibitors (AID 1347152). Also: top concentration of the series differs between compounds; nearly all actives have a fitted effect of over 70% in size. The method, boiled down: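 IC50s from 4-parameter Hill fits of percent inhibition, based on AMC fluorescence gain (340/450 nm) over 15 min with 10 microM Bz-Nle-KRR-AMC. Enzyme: 1 nM linked NS2B-NS3 in Tris-HCl pH 8.0; 15-min compound preincubation.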

Experiment [3] concerns Zika virus NS2B-NS3 protease (unlinked complex). Description: Confirmatory screen GU AMC qHTS for Zika virus inhibitors (AID 1347153). Also: nearly all actives have a fitted effect of over 70% in size. A digest of the protocol:
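Compounds were preincubated 15 min at room temperature with 25 nM noncovalent NS2B-NS3 protease at pH 8.0; AMC substrate added at 10 microM and 15-min fluorescence gain (340/450 nm) converted to percent inhibition, fitted 4-parameter.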

The nature of experiment [4]: Confirmatory screen NINDS Rhodamine qHTS for Zika virus inhibitors (AID 1347161).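 Also: purified Zika NS2B-NS3 protease with linked NS2B cofactor domain and Rhodamine110 peptide substrate; series mostly up to about 110 µM; nearly all actives have a fitted effect of over 60% in size.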 A digest of the protocol:
(§1)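 In 10 mM Tris-HCl pH 8.0 containing 0.01% Tween 20, linked NS2B-NS3 protease (25 nM final) is exposed to test compounds for 15 min. Cleavage of 1.5 microM Rhodamine110 substrate is tracked by fluorescence over 15 min.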

The subject of experiment [5] is Zika virus NS2B-NS3 protease. The experiment in a line: Primary screen GU AMC qHTS for Zika virus inhibitors (AID 1347154). Also: nearly all actives have a fitted effect of over 70% in size. A digest of the protocol: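 Unlinked Zika NS2B hydrophilic domain/NS3 protease domain noncovalent complex (25 nM final) in 10 mM Tris-HCl pH 8.0, 0.01% Tween 20, with AMC peptide substrate. Fluorescence (ex 340, em 450 nm) change over 15 min, room temperature; percent inhibition fitted to 4-parameter Hill equation.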

The target of experiment [6] is Lysine-specific demethylase 5B (Homo sapiens) (UniProt Q9UGL1). The experiment in a line: Optimization screen for KDM5B Histone Demethylases FDH coupled qHTS against the LOPAC library (AID 1347166). The method, boiled down:
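KDM5BDeltaAP (200nM final) preincubated 10 min with compound, then 12.5uM H3K4Me3, 25uM a-ketoglutarate, ascorbate, Fe(II), NAD+ and FDH added; 50mM HEPES pH 7.5, 0.01% Tween-20. NADH fluorescence (340/450 nm) change over 30 min, room temperature.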

A short description of experiment [7]: qHTS of pediatric cancer cell lines to identify multiple opportunities for drug repurposing: Confirmatory screen for SK-N-SH cells (AID 1347129).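 Also: cells exposed to compound for 48 h before viability read; nearly all actives have a fitted effect of over 60% in size.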 Also: potency is read from the fitted curve at half-maximal effect. The method, boiled down: (§2)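 Cells (500-1,000/well) in growth media were settled 5 h at 37 degrees C, then given compounds for 48 h. Viability was read as CellTiter-Glo luminescence. Primary runs used MIPE at 11 points (0.78 nM-46 µM) and NPC at 8 points (0.59 nM-46 µM); follow-ups used 11 points.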

The nature of experiment [8]: qHTS of pediatric cancer cell lines to identify multiple opportunities for drug repurposing: Confirmatory screen for Saos-2 cells (AID 1347127). Also: potency is read from the fitted curve at half-maximal effect; nearly all actives have a fitted effect of over 60% in size. A digest of the protocol:
as §2

Experiment [9] in a line: qHTS of pediatric cancer cell lines to identify multiple opportunities for drug repurposing: Confirmatory screen for OHS-50 cells (AID 1347128).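 Also: potency is read from the fitted curve at half-maximal effect; compound exposure lasted 48 h at 37 degrees C; nearly all actives have a fitted effect of over 55% in size.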 A digest of the protocol: as §2
Experiment [10] is described as follows: qHTS of pediatric cancer cell lines to identify multiple opportunities for drug repurposing: Confirmatory screen for Rh30 cells (AID 1347126). Also: potency is read from the fitted curve at half-maximal effect; nearly all actives have a fitted effect of over 55% in size. A digest of the protocol: as §2
For experiment [11], the system named is Zika virus NS2B-NS3 protease (unlinked). Description: Optimization of GU AMC qHTS for Zika virus inhibitors: Unlinked NS2B-NS3 protease assay (AID 1347151). Also: series mostly up to about 52 µM; nearly all actives have a fitted effect of over 80% in size. The method, boiled down:
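Fluorescence gain (340/450 nm) over 15 min at room temperature, ~20% conversion, gave percent inhibition fitted to a 4-parameter Hill equation; enzyme was unlinked NS2B-NS3 (25 nM final), pH 8.0 Tris buffer.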

Experiment [12] concerns Zika virus NS2B-NS3 protease (linked construct). The experiment in a line: Primary screen NINDS Rhodamine qHTS for Zika virus inhibitors (AID 1347160). Also: nearly all actives have a fitted effect of over 55% in size. A digest of the protocol:
as §1

Experiment [13] concerns Zika virus NS2B-NS3 protease (unlinked complex). The experiment in a line: Primary screen GU Rhodamine qHTS for Zika virus inhibitors: Unlinked NS2B-NS3 protease assay (AID 1347159). Also: nearly all actives have a fitted effect of over 60% in size. The method, boiled down:
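Percent inhibition derives from the 15-min fluorescence change (ex 480, em 540 nm), normalized to no-enzyme and no-inhibitor wells. Reactions contained 25 nM NS2B-NS3 complex and 1.5 microM substrate in 10 mM Tris-HCl pH 8.0.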

Inconclusive results are not listed. Entries that show only a call come without a potency. Active and inactive are the calls of the source. Calls follow the shape of the dose curve; as a rule, active = well fitted curve in the direction sought with a large enough effect; inconclusive = small, poorly fitted or top-dose-only effect, or another doubt; inactive = no such curve, though single readings can be large; an effect the other way counts as inactive or inconclusive.

Chain of N-terminal Xaa-Pro-Lys N-methyltransferase 1 (Homo sapiens) (Q9BV86 whole entry, looked up): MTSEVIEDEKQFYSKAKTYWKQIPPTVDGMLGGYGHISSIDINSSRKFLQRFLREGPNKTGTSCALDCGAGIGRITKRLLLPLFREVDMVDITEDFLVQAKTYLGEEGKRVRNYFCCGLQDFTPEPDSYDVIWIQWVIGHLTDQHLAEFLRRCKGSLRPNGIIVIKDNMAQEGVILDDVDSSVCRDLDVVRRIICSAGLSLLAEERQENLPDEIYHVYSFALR
Chain of Lysine-specific demethylase 5B (Homo sapiens) (Q9UGL1 whole entry, looked up): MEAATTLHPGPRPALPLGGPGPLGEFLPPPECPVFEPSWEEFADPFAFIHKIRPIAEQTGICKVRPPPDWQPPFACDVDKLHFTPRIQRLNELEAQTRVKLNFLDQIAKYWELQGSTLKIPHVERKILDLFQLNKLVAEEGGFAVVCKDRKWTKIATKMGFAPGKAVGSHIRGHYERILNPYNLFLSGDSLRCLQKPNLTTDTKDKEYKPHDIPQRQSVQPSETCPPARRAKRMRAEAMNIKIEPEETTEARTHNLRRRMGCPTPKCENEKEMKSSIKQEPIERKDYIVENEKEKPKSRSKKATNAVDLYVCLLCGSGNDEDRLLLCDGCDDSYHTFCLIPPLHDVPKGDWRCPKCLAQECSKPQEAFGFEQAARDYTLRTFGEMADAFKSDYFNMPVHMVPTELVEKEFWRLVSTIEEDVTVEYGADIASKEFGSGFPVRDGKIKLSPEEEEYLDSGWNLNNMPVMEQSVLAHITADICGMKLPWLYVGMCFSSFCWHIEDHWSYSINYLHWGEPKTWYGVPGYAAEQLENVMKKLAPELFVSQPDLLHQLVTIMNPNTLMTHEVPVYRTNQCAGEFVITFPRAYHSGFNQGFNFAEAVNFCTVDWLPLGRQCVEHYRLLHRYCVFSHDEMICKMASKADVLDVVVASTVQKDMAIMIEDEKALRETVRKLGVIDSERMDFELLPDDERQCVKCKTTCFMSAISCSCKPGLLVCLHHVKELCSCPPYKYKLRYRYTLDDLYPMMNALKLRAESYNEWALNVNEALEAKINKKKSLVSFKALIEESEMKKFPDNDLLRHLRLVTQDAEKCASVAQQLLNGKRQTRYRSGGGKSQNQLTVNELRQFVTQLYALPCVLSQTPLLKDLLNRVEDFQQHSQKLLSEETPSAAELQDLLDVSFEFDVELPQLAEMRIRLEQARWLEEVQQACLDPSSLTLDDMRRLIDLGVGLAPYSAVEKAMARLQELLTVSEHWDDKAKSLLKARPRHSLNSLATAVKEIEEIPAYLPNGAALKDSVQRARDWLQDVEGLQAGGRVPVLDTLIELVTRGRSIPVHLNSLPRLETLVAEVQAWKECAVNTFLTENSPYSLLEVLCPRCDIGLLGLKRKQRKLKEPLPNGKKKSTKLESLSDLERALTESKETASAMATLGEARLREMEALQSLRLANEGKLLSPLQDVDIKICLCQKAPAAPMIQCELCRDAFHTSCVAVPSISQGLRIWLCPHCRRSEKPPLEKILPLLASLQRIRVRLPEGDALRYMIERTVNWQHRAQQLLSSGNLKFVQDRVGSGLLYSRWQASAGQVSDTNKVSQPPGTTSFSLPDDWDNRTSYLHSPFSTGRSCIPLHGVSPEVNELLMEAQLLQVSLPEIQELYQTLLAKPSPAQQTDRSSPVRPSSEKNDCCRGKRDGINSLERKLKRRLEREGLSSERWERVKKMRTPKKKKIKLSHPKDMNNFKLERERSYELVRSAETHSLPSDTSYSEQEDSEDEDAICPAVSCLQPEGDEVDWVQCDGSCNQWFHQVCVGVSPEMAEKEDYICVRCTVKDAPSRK

Take `CC(C)Oc1cccnc1N(C)C1CCN(Cc2ccccc2)CC1`: the Potency in experiment [1] was 56.2 µM (active). Further, the Potency entry in [2] and in experiment [4] was “inactive” throughout. The molecule was called inactive in experiment [3].
As to `C[N+]1(C)C2CC(OC(=O)[C@H](CO)c3ccccc3)CC1C1OC12` (some centres undefined), the Potency entry in experiment [1] was “inactive”.
Turning to `Clc1cnc(Oc2ccc(Oc3ncc(Cl)cc3Cl)cc2)c(Cl)c1`, the Potency entry in [1] and in [5] was “inactive” each time. In addition, the outcome in [6] was inactive.
Consider `CCCCCC[C@H]1C(=O)O[C@H](C)[C@H](NC(=O)c2cccc(NC=O)c2O)C(=O)O[C@@H](C)[C@@H]1OC(=O)CC(C)C`, for which the Potency in experiment [7] is 9.35 µM (active).
Turning to `C=CCON=C(C[C@H]1O[C@@H]2O[C@]3(C)CC[C@@H]4[C@H](C)CC[C@@H]([C@H]1C)[C@@]24OO3)[C@H]1O[C@@H]2O[C@]3(C)CC[C@H]4[C@H](C)CC[C@@H]([C@@H]1C)[C@@]24OO3`, the Potency result in experiment [7] and in [5] was “inactive” each time.
As for `C[C@@H](N)Cc1cnc[nH]1`, the Potency entry in experiment [1] and in experiment [5] was “inactive” each time. In [6], the molecule was classed as inactive.
As for `COc1ccc(C(=O)c2c(C)n(CCN3CCOCC3)c3cc(I)ccc23)cc1`, the Potency entry in experiment [7] and in experiment [5] was “inactive” throughout.
On to `NC(CP(=O)(O)O)C(=O)O` (centres undefined), for which the Potency result in [1] and in experiment [5] was “inactive” throughout. Further, in experiment [6], the call was inactive.
Consider `COc1ccc2c(c1)CN(C)CC2c1ccc(Cl)c(Cl)c1` (centres undefined), for which the Potency in experiment [8] and in [9] was 23.3 µM (active) each time. The Potency result in experiment [5] is “inactive”.
As for `COC1=CC(C)=C[C@@H](C)[C@@H](O)[C@@H](C)CC(C)=CC=C[C@H](OC)[C@H]([C@@H](C)[C@@H](O)[C@H](C)[C@@]2(O)C[C@@H](O)[C@H](C)[C@@H](C(C)C)O2)OC1=O`, the Potency in experiment [10] was 10.4 µM (active). Further, the Potency result in [7] and in [5] was “inactive” each time.
In the case of `CCCN(CCC)C1CCc2ccc(O)cc2C1` (centres undefined), the Potency result in experiment [1], in [11] and in [5] was “inactive” in each case. Further, the outcome in [6] was inactive.
Regarding `NC(=O)CN1CC(O)CC1=O` (centres undefined), the Potency entry in experiment [1] and in experiment [11] was “inactive” throughout. In addition, in experiment [6], the molecule was classed as inactive.
For `NC1CC1c1ccccc1` (centres undefined), the Potency result in experiment [1] and in experiment [5] was “inactive” throughout. Besides, in [6], the outcome was inactive.
Regarding `O=C1CCCN1CC#CCN1CCCC1`, the Potency entry in [1] and in experiment [5] was “inactive” in each case. Besides, the molecule was classed as inactive in experiment [6].
As to `O=C(Cc1ccc(Cl)c(Cl)c1)N1CCCCC1CN1CCCC1` (centres undefined), the Potency entry in experiment [1] and in experiment [5] was “inactive” throughout. Also, the outcome in experiment [6] was inactive.
Turning to `CN1C2CCC1CC(OC(=O)c1cc(Cl)cc(Cl)c1)C2` (centres undefined), the Potency result in [1] and in experiment [11] was “inactive” each time. For the same molecule, the outcome in experiment [6] was inactive.
Take `NCCc1c[nH]c2ccccc12`: the Potency result in [1], in experiment [5] and in experiment [12] was “inactive” in each case. Further, the call in [6] was inactive.
With `c1ccc(C2(c3ccccc3)CC2C2=NCCN2)cc1` (centres undefined), the Potency result in [1] and in experiment [11] was “inactive” in each case.
Turning to `Cc1c(C(=O)Nc2cccc(C(F)(F)F)c2)cc(-c2ccccc2)n1CCCN1CCOCC1`, the Potency in experiment [9] was 42.7 µM (active). Besides, the Potency result in [5], in [13] and in experiment [12] was “inactive” each time.
